Rows were chosen to be rich in hits. Some 8.7% of all compounds tested hit in one or more screens of this group.
Vaccinia Venus – qHTS for Stage-Specific Inhibitors of Vaccinia Orthopoxvirus: Venus Reporter Primary qHTS; Vaccinia virus Venus reporter expression, fluorescence; AID 720580, 2013; Potency, µM (titrated, usually from 36.5 µM), inactives show top-dose activity change, negative = inhibition, most hits filed as inhibitors; actives 0.46% (n = 330,000); calls by dose curve; tested in A549 cells; further: nearly all actives have a fitted effect of over 30% in size
Vaccinia mCherry – qHTS for Stage-Specific Inhibitors of Vaccinia Orthopoxvirus: mCherry Reporter Primary qHTS. actives 0.63% (n = 310,000). Vaccinia virus mCherry reporter infection, fluorescence. Potency, µM (series often up to 36.5 µM), inactives show at the highest dose activity change, negative = inhibition, hits mostly inhibitors. AID 720579, 2013; calls by dose curve; tested in A549 cells; further: nearly all actives have a fitted effect of over 35% in size
AMA1 RON2 block – qHTS for Inhibitors of AMA1-RON; Towards Development of Antimalarial Drug Lead: Primary Screen. Plasmodium falciparum AMA1 (3D7) - RON2 peptide interaction. AlphaScreen AMA1-biotinylated RON2 peptide binding. Potency, µM (series often up to 58.2 µM), for the others: top-dose activity change, negative = inhibition, actives largely listed as inhibitors. actives 0.2% (n = 360,000);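 further: 0% = vehicle wells and -100% = peptide control; nearly all actives have a fitted effect of over 45% in size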
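AMA1 (3D7) with his tag at 25 nM final met compounds first, then biotinylated RON2 peptide at 25 nM; detection used donor plus acceptor beads, 10 µg/mL apiece, read by AlphaScreen after 30 min at room temperature.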
Pf growth 96h – Primary qHTS for delayed death inhibitors of the malarial parasite plastid, 96 hour incubation | P. falciparum luciferase reporter growth, 96 h | Potency, µM (doses to about 28.7 µM), without a hit: at the highest dose activity change, negative = inhibition, hits mostly inhibitors | actives 6.9% (n = 320,000) | AID 504834, 2011
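Readout is luminescence from an integrated firefly luciferase in P. falciparum. Red cells, 2% hematocrit and 0.05% parasitemia final, were cultured with compound through two parasite generations (96 hours) at 37 C, 5% CO2.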
Pf growth 48h – Primary qHTS for delayed death inhibitors of the malarial parasite plastid, 48 hour incubation; P. falciparum luciferase growth in erythrocytes, 48 h; Potency, µM (top dose mostly 28.7 µM), without a hit: at the top dose activity change, negative = inhibition, usual class: inhibitors; actives 5.9% (n = 310,000); AID 504832, 2011
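First compound was added to culture medium, then infected red cells at 0.1% parasitemia and 2% hematocrit (final). After incubation at 37 C under 5% CO2, luciferase detection reagent was dispensed and light output recorded.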
Numbers without * were called inactive; [ ] = remark or other dose. Unless noted, the call rests on the fitted dose curve; in most records, active means well fitted curve in the direction sought with a large enough effect; inconclusive means small, poorly fitted or top-dose-only effect, or another doubt; inactive means no such curve, though single readings can be large; an effect the other way counts as inactive or inconclusive. Unless noted, on the % scale 0 is the no-effect control and ±100 the full control effect; potency means the concentration at half of the fitted maximal effect.

How did CCCCNC(=O)c1cc2c(=O)n3cccc(C)c3nc2n(CCN2CCOCC2)c1=N do in these assays?
Vaccinia Venus: 3.8%; Vaccinia mCherry: -11.1%; AMA1 RON2 block: 2.1%; Pf growth 96h: inconclusive; Pf growth 48h: 3.7µM*

What do the screens show for `C=C(C)Cn1c(=O)c2c(nc3n2CCN3c2ccc(F)cc2)n(C)c1=O`?
Vaccinia Venus: -7.3%; Vaccinia mCherry: -11.8%

What do the screens show for `CCOC(=O)c1sc(NC(=O)CCSC)nc1C`?
AMA1 RON2 block: -10.6%; Pf growth 96h: 16.0%; Pf growth 48h: inconclusive

How did COc1cc(OC)cc(C(=O)NCC2CCCN(Cc3cccc(C(C)=O)c3)C2)c1 (stereo unspecified) do in these assays?
AMA1 RON2 block: -1.1%; Pf growth 96h: 8.28µM*; Pf growth 48h: inconclusive

Results for O=C(Cn1c(=O)n2nc(-c3cccc(F)c3)nc2c2ccccc21)N1CCN(c2ccc(F)cc2)CC1 ?
Vaccinia Venus: -2.3%; Vaccinia mCherry: -8.7%

Results for COc1ccc(Sc2nc(-c3ccccn3)ncc2OC)cc1 ?
Vaccinia Venus: inconclusive; Vaccinia mCherry: inconclusive; AMA1 RON2 block: 10.5%; Pf growth 96h: 3.29µM*; Pf growth 48h: 3.29µM*

What do the screens show for `COc1ccccc1CNc1nc2ccc(C)cc2n2nnnc12`?
Vaccinia Venus: -10.4%; Vaccinia mCherry: -14.6%

How did CCn1c2ccccc2c2cc(NC(=O)C(C)OC(=O)c3ccc(NC(=O)CC#N)cc3)ccc21 (stereo unspecified) do in these assays?
AMA1 RON2 block: 13.9%; Pf growth 96h: inconclusive; Pf growth 48h: 11.7µM*

What do the screens show for `COc1cccc2sc(N(CCN(C)C)C(=O)c3ccc4c(c3)CCCC4)nc12`?
Vaccinia Venus: -14.6%; Vaccinia mCherry: -21.0%; AMA1 RON2 block: -27.8%; Pf growth 96h: inconclusive; Pf growth 48h: 10.4µM*

Results for CCCC(c1nnnn1C(C)(C)CC)N(CCCO)Cc1cc2cc(C)cc(C)c2[nH]c1=O (stereo unspecified) ?
Vaccinia Venus: inconclusive; AMA1 RON2 block: -2.2%; Pf growth 96h: inconclusive; Pf growth 48h: inconclusive

Results for CCCc1nc(SCC(=O)N2CCCc3ccccc32)c2c(=O)n(C)c(=O)n(C)c2n1 ?
Vaccinia Venus: -27.7%; Vaccinia mCherry: -2.7%; AMA1 RON2 block: -5.3%; Pf growth 96h: inconclusive; Pf growth 48h: inconclusive

What do the screens show for `Cc1ccc(CNc2nc(C)c(-c3ccn(CCN4CCOCC4)n3)s2)o1`?
Vaccinia Venus: 3.7%; Vaccinia mCherry: -4.1%

How did Cc1ccc(Cl)cc1N1CCN(C(=O)CCn2c(=O)c3cccn3c3cccnc32)CC1 do in these assays?
Vaccinia Venus: -25.0%; Vaccinia mCherry: inconclusive

How did CCC1=C(OC(=O)N(CC)CC)N2C(=O)OC(=NCC3CC3)[C@]2(Cc2ccccc2)[C@H]2C1=CC[C@H]1C(=O)NC(=O)[C@H]12 do in these assays?
Vaccinia Venus: -12.4%; Vaccinia mCherry: inactive; AMA1 RON2 block: 2.7%; Pf growth 96h: 7.38µM*; Pf growth 48h: 10.4µM*

Results for CCNc1nc(NCc2ccccc2)nc(Oc2ccc(=O)[nH]n2)n1 ?
Vaccinia Venus: 5.7%; Vaccinia mCherry: -11.5%; AMA1 RON2 block: -20.4%; Pf growth 96h: -19.9%; Pf growth 48h: 1.04µM*

How did CCOc1ccc(CCN2CN(C3CCCCC3)CNC2=S)cc1OCC do in these assays?
Vaccinia Venus: -10.3%; Vaccinia mCherry: inactive; AMA1 RON2 block: -12.5%; Pf growth 96h: -28.7%; Pf growth 48h: inconclusive

How did COc1ccc(CNC(=O)c2c([S-])n(-c3ccc(C)cc3)c3cccc[n+]23)cc1 do in these assays?
Vaccinia Venus: -10.0%; Vaccinia mCherry: -9.3%; AMA1 RON2 block: -19.9%; Pf growth 96h: 10.4µM*; Pf growth 48h: inconclusive

How did CC(C)(C)C1CCC(C(=O)Nc2ccccc2N2CCOCC2)CC1 (stereo unspecified) do in these assays?
Vaccinia Venus: -8.5%; Vaccinia mCherry: -1.8%; AMA1 RON2 block: 3.2%; Pf growth 96h: inconclusive; Pf growth 48h: 9.28µM*

Results for Nc1ncnc2c1ncn2C1C=C(CO)C(O)C1O (stereo unspecified) ?
Vaccinia Venus: inconclusive; Vaccinia mCherry: 1.12µM*; AMA1 RON2 block: 13.8%

What do the screens show for `Cc1ncsc1C(=O)NCc1ccc(N2CCCC2=O)cc1`?
Vaccinia Venus: -18.4%; Vaccinia mCherry: inactive; AMA1 RON2 block: -5.1%; Pf growth 96h: 4.65µM*

Results for COc1cc(NC(=O)C2CCC(CNc3c(N4CCC(C)CC4)c(=O)c3=O)CC2)cc(OC)c1 (stereo unspecified) ?
Vaccinia Venus: inconclusive; Vaccinia mCherry: -13.4%; AMA1 RON2 block: -7.8%; Pf growth 96h: -26.6%

What do the screens show for `CCOC(=O)C1=C(C)NC2=C(C(=O)CCC2)C1c1ccsc1` (stereo unspecified)?
Pf growth 96h: 9.7%; Pf growth 48h: -12.5%

What do the screens show for `Cc1cccc(-c2noc(-c3ccc4c(c3)OCO4)n2)c1`?
Vaccinia Venus: -6.2%; Vaccinia mCherry: inactive; AMA1 RON2 block: 4.8%; Pf growth 96h: -19.6%; Pf growth 48h: 13.7%

What do the screens show for `Cc1cc(N)c2cc(NC(=O)Nc3ccc4nc(C)cc(N)c4c3)ccc2n1`?
Pf growth 96h: inconclusive; Pf growth 48h: 1.2µM*

How did CCOc1ccc(-c2cc(C(=O)N3CCCC3)c3ccccc3n2)cc1 do in these assays?
Vaccinia Venus: -7.0%; Vaccinia mCherry: -13.9%; AMA1 RON2 block: 8.8%; Pf growth 96h: -2.7%; Pf growth 48h: 30.3%

What do the screens show for `C[C@H](NC(=O)c1nc[nH]c1C(=O)N[C@@H](CCCCNC(=O)OC(C)(C)C)C(=O)OC(C)(C)C)C(=O)OC(C)(C)C`?
Vaccinia Venus: inconclusive; Vaccinia mCherry: inconclusive; AMA1 RON2 block: 104.4%; Pf growth 96h: 13.1µM*; Pf growth 48h: 9.28µM*

How did Cc1ccc2nc3c(cc(C(=O)NCCN4CCOCC4)c(=N)n3CCCN3CCOCC3)c(=O)n2c1 do in these assays?
Vaccinia Venus: -6.9%; Vaccinia mCherry: -8.3%; AMA1 RON2 block: 1.6%; Pf growth 96h: inconclusive; Pf growth 48h: 11.7µM*

Results for CC[C@@H](C)[C@@H](CO[C@@H](Cc1ccccc1)C(=O)N[C@@H](CCS(C)(=O)=O)C(=O)OC(C)C)NC[C@@H](N)CS ?
Vaccinia Venus: -16.8%; Vaccinia mCherry: -5.0%

How did COc1ccc(CN2CCCC(CO)(Cc3cccc(Cl)c3)C2)cc1OC (stereo unspecified) do in these assays?
Vaccinia Venus: -14.9%; Vaccinia mCherry: inactive; AMA1 RON2 block: -13.1%; Pf growth 96h: inconclusive; Pf growth 48h: -19.0%

How did Cc1cc(C)cc(NC(=O)CSc2nc3c(c(=O)n2C)SC(C)C3)c1 (stereo unspecified) do in these assays?
Vaccinia Venus: -20.4%; Vaccinia mCherry: -7.4%; AMA1 RON2 block: 33.0%; Pf growth 96h: -18.6%; Pf growth 48h: inconclusive

Results for CCN1CCCC1CNC(=O)c1cnn(-c2nccc(-c3cc(OC)ccc3OC)n2)c1C (stereo unspecified) ?
Vaccinia Venus: -12.8%; Vaccinia mCherry: inactive

Screening data: PubChem BioAssay, National Center for Advancing Translational Sciences (NCATS)
